An excerpt weighted towards active compounds, which were near 19% of everything screened.
DT40 TDP1 no CPT: qHTS for Inhibitors of human tyrosyl-DNA phosphodiesterase 1 (TDP1): qHTS in cells in absence of CPT. DT40 Tdp1-/- hTDP1 cells, no CPT, ATP luminescence, 48 h. AID 686978, 2013. Potency, µM (doses to about 46.2 µM), for inactives: top-dose activity change, negative = growth inhibition, hits mostly inhibitors. 420,000 compounds, 15% hits; also: nearly all actives have a fitted effect of over 55% in size
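DT40 Tdp1-/-;hTDP1 cells, no CPT (DMSO vehicle only), 400 cells/well; compounds pin-transferred; ≥48 hr, 37 °C; CellTiter-Glo 30 min RT dark, luminescence read.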
HT1080 IDH1KD tx: kills HT-1080 cells with IDH1 knockdown; HT-1080 IDH1 knockdown viability, ATP luminescence, 48 h; Potency, µM (titrated, usually from 46.1 µM), for the others: top-dose activity, negative = toxicity, hits mostly cytotoxic; 360,000 compounds, 2% hits;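 also: 0% = DMSO wells and -100% = cell-free medium wells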
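CellTiter-Glo luminescence after 48 h compound exposure at 37 degrees C of IDH1-knockdown HT-1080 cells in 5% FBS RPMI. %Activity scaled between DMSO wells and cell-free media wells, with curves fitted and assigned curve classes.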
HT1080NT lethal: kills 2HG-producing HT-1080-NT fibrosarcoma cells | 360,000 compounds, 1.6% hits | Potency, µM (top dose mostly 46.1 µM), inactives show top-dose activity, negative = less viability, actives largely listed as cytotoxic | HT-1080-NT fibrosarcoma viability, CellTiter-Glo ATP luminescence, 48 h;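 also: NT is the 2HG producing partner of a matched IDH1 knockdown line; 0% = DMSO-treated cells and -100% = media-only wells without cells; nearly all actives have a fitted effect of over 55% in size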
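Viability by CellTiter-Glo luminescence after 48 h compound exposure at 37C of HT-1080-NT cells (750/well, RPMI, 5% FBS). % activity scaled between DMSO wells and medium-only wells, then curve-fitted and categorized by curve class.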
TDP1 cell CPT: DT40-hTDP1 cell growth loss with CPT. chicken DT40 Tdp1-/-;hTDP1 cells + 20 nM CPT, ATP luminescence, 48 h. Potency, µM (doses to about 46.2 µM), for the others: at the highest dose activity change, negative = growth inhibition, hits mostly inhibitors. 420,000 compounds, 12% hits. AID 686979; also: nearly all actives have a fitted effect of over 55% in size
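Chicken DT40 Tdp1-/- cells complemented with human TDP1, 400 cells/well, exposed to compounds plus 20 nM camptothecin for at least 48 h at 37 C; viability read as ATP content by CellTiter-Glo luminescence.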
KB-V1 cytotox: KB-V1 MDR subline cytotoxicity; 400,000 compounds, 3.4% hits; Potency, µM (highest dose often 46.1 µM), hits mostly cytotoxic; AID 1347076; KB-V1 MDR cells viability, CellTiter-Glo, 72 h; also: nearly all actives have a fitted effect of over 60% in size
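Potencies derive from concentration-effect curves fitted to normalized luminescence (CellTiter-Glo) of KB-V1 cells treated for 72 h at 37 degrees C in phenol-red-free DMEM containing 10% FBS.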
KB-3-1 tox: kills parental KB-3-1 adenocarcinoma cells | 400,000 compounds, 1.4% hits | KB-3-1 viability, CellTiter-Glo ATP luminescence, 72 h | Potency, µM (series often up to 46.1 µM), hits mostly cytotoxic | AID 1347075; also: nearly all actives have a fitted effect of over 60% in size
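Screening of KB-3-1 cells (DMEM, 10% FBS, phenol-red free) ran from lowest to highest compound concentration; after 72 h at 37 °C viability was read luminescently and curves fitted.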
Active calls of the source: *; i = inactive; ? = inconclusive; . = no result shown; ! = not confirmed by another sample. Calls follow the shape of the dose curve; as a rule, active = well fitted curve in the direction sought with a large enough effect; inconclusive = small, poorly fitted or top-dose-only effect, or another doubt; inactive = no such curve, though single readings can be large; an effect the other way counts as inactive or inconclusive. Unless noted, % is scaled to controls: 0 for no effect and ±100 for the full control effect; potency is read from the fitted curve at half-maximal effect.

SMILES | DT40 TDP1 no CPT | HT1080 IDH1KD tx | HT1080NT lethal | TDP1 cell CPT | KB-V1 cytotox | KB-3-1 tox
CCc1nnc(NC(=O)Cc2ccc(OCc3c(C)noc3C)cc2)s1 | -15.1% | 5.6% | 6.9% | -4.2% | i | i
CCOC(=O)c1ccc(NC(=S)N(CCCN2CCN(CC)CC2)Cc2cccs2)cc1 | 18.4µM* | ? | -29.0% | ? | i | i
CCOC(=O)CCc1c(C)nc2c(c(C)nn2-c2ccc(C)cc2)c1C | -29.1% | 12.6% | -3.8% | -26.0% | i | i
CCCCN(CC(=O)Nc1c(C)cccc1CC)C(=O)SCC | -13.1% | 0.8% | 0.3% | -29.1% | ? | i
COC(=O)c1c(C)[nH]c(C(=O)/C=C/c2ccccc2F)c1C | ? | ? | 18.0% | -21.0% | ? | i
COc1ccc(N2CCN(C(=O)c3ccc(Cn4c(=S)[nH]c5ccc(N6CCOCC6)cc5c4=O)cc3)CC2)cc1 | 18.4µM* | 0.0% | -1.6% | 23.1µM* | ? | i
Cc1cc(C(=O)CSc2ncn[nH]2)c(C)n1-c1cccc(S(=O)(=O)N2CCOCC2)c1 | 18.4µM* | -6.0% | -6.6% | ? | ? | i
COc1ccc(-c2cc(C(=O)Nc3cc(S(N)(=O)=O)ccc3C)c3ccccc3n2)cc1OC | 23.1µM* | -10.9% | -13.9% | ? | i | i
O=C(OCC(=O)N1CCCC1=O)c1ccc(Cl)cc1[N+](=O)[O-] | -0.6% | 18.8% | 15.0% | 16.2% | i | i
COC(=O)c1ccc(CSc2nnc(-c3c[nH]c4ccccc34)n2C)o1 | 13µM* | 9.8% | 12.0% | 23.1µM* | i | i
CC(C)c1cnc2c(c1SCC(=O)Nc1ccc(C(N)=O)cc1)c(=O)n(C)c(=O)n2C | ? | . | . | -28.2% | . | .
Cc1ccc(S(=O)(=O)N2CCN(C(=O)COC(=O)CC(C)c3ccccc3)CC2)c(C)c1 (stereo not drawn) | -8.3% | 18.8% | 7.9% | 13.7% | i | i
CCOc1ccc(C(=O)N(Cc2sccc2C)C2CCS(=O)(=O)C2)cc1 (stereo not drawn) | -26.5% | . | . | ? | . | .
O=C(O)c1cccc(Oc2ccc(C(=O)O)c([N+](=O)[O-])c2)c1 | 1.8% | -2.3% | -0.8% | -15.4% | i | i
OCCn1ccc(-c2ccccc2OCc2ccc(F)cc2)n1 | 20.6µM* | 2.5% | -9.3% | ? | i | i
CSc1cccc(N2CC(C(=O)N(CC(C)C)c3c(N)n(Cc4ccccc4)c(=O)[nH]c3=O)CC2=O)c1 (stereo not drawn) | -16.4% | 8.0% | 4.3% | -2.9% | i | i
Cc1ccc(C(=O)NCCc2cccc(Cl)c2)cc1[N+](=O)[O-] | 20.6µM* | 8.4% | -6.4% | 20.6µM* | 16.4µM* | i
CCc1ccc(CNc2ncc(-c3cccc(OC)c3)n2C)cc1 | 4.11µM* | . | . | 4.11µM* | . | .
CCOC(=O)Nc1sc(C(=O)N(CC)CC)c(C)c1C(=O)OCC | -17.1% | 5.1% | 11.7% | -10.6% | i | i
N#C/C(=C(/O)COC(=O)CSc1ccc2ccccc2c1)c1nc2ccccc2[nH]1 | 2.91µM* | 6.0% | -1.1% | 5.17µM* | i | ?
CC(=O)/C(=N/Nc1ccccc1C)N1CCOCC1 | 20.6µM* | ? | -14.9% | 8.2µM* | i | i
Cc1cc(O)c(-c2cc(O)c(C)cc2O)cc1O | 3.26µM* | ? | ? | 5.17µM* | i | i
CC(C)CC(=O)Nc1nnc(SCC(=O)NCc2ccc3c(c2)OCO3)s1 | -6.4% | -19.4% | 0.0% | 11.6% | i | i
COC(=O)C1=C(C)N(Cc2ccccc2)C(=NCCN2CCOCC2)N[C@H]1CCc1ccccc1 | 23.1µM* | -12.9% | -1.5% | ? | i | i
CCN(CC)S(=O)(=O)c1ccc2c(c1)N(CC(=O)NCCc1ccccc1)C(=O)CO2 | -17.0% | . | . | -20.9% | . | .
SMILES | DT40 TDP1 no CPT | HT1080 IDH1KD tx | HT1080NT lethal | TDP1 cell CPT | KB-V1 cytotox | KB-3-1 tox
Cn1nnnc1SCCCNCc1ccccc1OCc1ccc(Cl)cc1 | 23.1µM* | . | . | 18.4µM* | . | .
COc1cc(NC(=O)c2ccc(S(=O)(=O)N(C)c3ccccc3OC)cc2)cc(OC)c1 | 20.6µM* | -1.3% | -22.3% | 18.4µM* | i | i
COC(=O)c1ccc(NC(=O)CSC2=NCCN2)cc1 | 14.6µM* | -24.4% | ? | ? | ? | ?
O=c1c2ccccc2c(C=NCc2ccccn2)c(O)n1-c1ccccc1 | ? | 14.0% | 0.3% | -25.4% | i | i
COc1ccc(C(C(=O)NC(C)(C)C)n2c(-c3ccc(-c4ccccc4)cc3)nc3ccccc32)cc1 (stereo not drawn) | 13µM* | 21.6% | 9.4% | ? | i | i
COc1ccc(C(C(=O)NCc2ccccc2)n2c(-c3ccncc3)nc3ccccc32)cc1 (stereo not drawn) | ? | 8.8% | 10.7% | ? | ? | i
CCN1CCN(C(CNS(=O)(=O)c2ccc(F)cc2)c2cccnc2)CC1 (stereo not drawn) | 10.0% | 13.3% | 11.9% | -12.9% | ? | i
CC(=O)Nc1cccc(NCC(=O)Nc2cc(S(=O)(=O)N3CCCCC3)ccc2Cl)c1 | ? | 3.6% | 5.3% | ? | i | i
OC(COc1ccc(Br)cc1)CN1CCN(c2ccccc2)CC1 (stereo not drawn) | ? | -11.8% | -0.9% | ? | i | i
CC1CCN(C(=O)CCCC(=O)N2CCC(C)CC2)CC1 | 6.6% | 5.8% | 14.9% | -13.1% | i | i
S=C(Nc1ccccc1)N1CCn2c1nc1ccccc12 | -1.6% | ? | 1.41µM* | -8.8% | i | i
CCOc1cc(C(=O)NCc2nc(-c3cccc(C)c3)no2)cc(OCC)c1OCC | -22.4% | . | . | -5.7% | . | .
c1ccc2c(c1)C1=NCCN1c1ccccc1-2 | 2.31µM* | 16.4µM* | ? | 2.91µM* | 11.6µM* | ?
CCn1c(C)c(C(C)=O)c(N2CCCC2)nc1=S | -1.3% | 14.3% | 0.3% | 0.3% | i | i
CCOc1ccc2oc(=O)cc(CN3CCN(C(=O)c4cccc(Cl)c4)CC3)c2c1 | ? | . | . | -29.7% | . | .
COc1ccc(C(=O)NCc2nnc(SCC(=O)N3CCCCC3)o2)cc1OC | 6.7% | 5.3% | 13.3% | -5.4% | i | i

Compound activity from PubChem.
